The nature of assay [1]: liver-stage malaria parasite load reduction – cell-based, known kinase inhibitor set, luminescence, hepatoma host viability (AID 624392).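 Further: infected cells incubated roughly two days before readout.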 As to conditions: Plasmodium liver stage in hepatoma cells, luciferase luminescence, concentration not given here; liver cell % of control: measured here: host liver cell viability; parasite % of control: stronger effect = lower value.
Assay [2] in a line: altered dexamethasone sensitivity, NF-kB reporter, cell-based, luciferase, IL-1B stimulus (AID 624486).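 On percent of negative control (+Dex): 100% = mean signal of vehicle control wells on the plate.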 The following applies: IL-1B + dexamethasone, luminescence; percent of negative control (+Dex): actives lie on both sides, concentration not given here; z-score: measured here: IL-1B alone, no Dex.
A short description of assay [3]: C. elegans survival during P. aeruginosa infection – whole organism (AID 651566).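 Further: tested at 14 µM; sign flipped so higher z means a lower ratio.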 As to conditions: C. elegans killed by P. aeruginosa, survival ratio.
The nature of assay [4]: pro-inflammatory signaling induction in mouse macrophages – cell-based, murine, luminescence (AID 652131). The following applies: murine macrophage pro-inflammatory reporter, stronger effect = higher value.
For assay [5], the target named is Cellular tumor antigen p53 (Homo sapiens) (UniProt P04637). The assay can be described thus: GFP-p53 level modulators in HPV16+ cells – imaging, known kinase inhibitor set, EGFP/DsRed ratio (AID 1053116).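 Further: cells exposed to compounds for 24 h at 37 °C before reading.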 The following applies: GFP-p53 stability, stronger effect = higher value; EGFP object count: measured here: GFP-p53 positive objects count.
Chain of Cellular tumor antigen p53 (Homo sapiens) (P04637 whole entry, looked up): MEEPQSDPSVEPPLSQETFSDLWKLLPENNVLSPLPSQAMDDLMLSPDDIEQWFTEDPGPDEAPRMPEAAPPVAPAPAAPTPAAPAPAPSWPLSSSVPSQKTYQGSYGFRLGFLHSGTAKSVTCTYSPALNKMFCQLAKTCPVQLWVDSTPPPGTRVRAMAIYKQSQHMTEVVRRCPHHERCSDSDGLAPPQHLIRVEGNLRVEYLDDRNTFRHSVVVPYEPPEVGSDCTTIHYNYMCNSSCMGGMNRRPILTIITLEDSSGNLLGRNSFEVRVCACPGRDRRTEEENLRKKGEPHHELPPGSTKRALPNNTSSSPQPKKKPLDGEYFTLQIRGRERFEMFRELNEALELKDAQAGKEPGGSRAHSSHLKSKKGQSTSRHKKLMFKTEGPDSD
Assay [6] is described as follows: inducers of IRF3 signaling, differentiated THP-1 – cell-based, PMA-stimulated THP-1, luminescence (AID 1053176). As to conditions: PMA-differentiated THP-1, IRF3 reporter luminescence; stronger effect = higher value.
Assay [7] in a line: MELAS cybrid and Rieske KO viability enhancers – cell-based, MELAS cybrids, Rieske KO mouse fibroblasts, CellTiter-Glo, primary screen (AID 1508586;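 active means mean z-score across replicates of 1.96 or higher in either the MELAS or the Rieske mutant cell line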;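 further: z relative to plate mean and SD of compound and empty wells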). As to conditions: low glucose.
A short description of assay [8]: viability loss with induced miR-34 in A549 – imaging, A549 dox-inducible miR-34, nuclei and caspase counts, primary screen (AID 1347080;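 active means compounds whose cell count with miR-34 switched on is under 0.7 times the count with it off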). As to conditions: A549 miR-34 inducible, Hoechst nuclei count, 48 h.
A short description of assay [9]: galactose survival enhancers in mitochondrial complex I cybrids – cell-based, galactose medium, ATP luminescence, primary screen (AID 1645843;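 active means z-score of at least 1.8 in each of two replicates, scored against plate mean and spread of sample wells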;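 further: positive z means more ATP and so rescue of galactose-driven cybrid death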). The following applies: complex I mutant cybrid cells, 72 h, stronger effect = higher value.
Assay [10] can be described thus: growth inhibition of DIPG cells – cell-based, MIPE4.0 library, CellTiter-Glo luminescence, qHTS (AID 1347066; cut-off not given, nearly all actives have AC50 up to about 30 µM;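 further: cells exposed to compound for 48 hours before readout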). The following applies: SU-DIPG-VI viability, CellTiter-Glo ATP luminescence. (In general: Cellular ATP, detected with luciferase, serves as a proxy for viable cell number.)
The nature of assay [11]: compounds altering HSF1 focus formation in cells – imaging, Selleck Cancer Library (AID 1347162; in the data active means plate-normalised HSF1 focus index below about 0.46). As to conditions: human cells, HSF1 nuclear foci imaging, at 10 µM; SSMD: measured here: HSF1 foci SSMD mean; cell count: measured here: cell number; plate-normalised HSF1 focus index: stronger effect = lower value.
Where [12] appears, read: MELAS cybrid survival, CellTiter-Glo 48 h, stronger effect = higher value.
The mark [13] stands for this setting: Rieske KO mouse fibroblast survival, CellTiter-Glo 72 h.

Results filed as inconclusive are left out. The source made the active and inactive calls. Unless noted, how the calls were made is not given here.

For `CC1=C(C(=O)Nc2ccc3n[nH]c(C)c3c2)C(c2ccc(C(F)(F)F)cc2)CC(=O)N1` (stereo not given), the liver cell % of control in assay [1] turned out to be 99.2%. The parasite % of control in assay [1] was 202% (inactive). Moreover, the percent of negative control (+Dex) in assay [2] was 82.5% (inactive). The z-score is -1.14 in assay [2]; 0.355 (inactive) in assay [3]; -0.104 (inactive) in [4]; -0.0625 (inactive) in assay [7] (setting [12]); -0.632 in assay [7] (setting [13]). Also, the EGFP object count in assay [5] stood at 2.5. Moreover, in [5], the EGFP/DsRed ratio was 0.0851 (inactive). Besides, the fraction signal in assay [6] is -0.006 (inactive).

With `CN(C)c1cc2c(Nc3ccc4c(cnn4Cc4ccccc4)c3)ncnc2cn1`, in [1], the liver cell % of control came out at 130%. For the same compound, in assay [1], the parasite % of control is 78.7% (inactive). For the same compound, the percent of negative control (+Dex) in assay [2] is 68% (inactive). For the same compound, the z-score in assay [2] is -1.64; in assay [3], 0.66 (inactive); in assay [4] it was -0.608 (inactive); in assay [7] (setting [12]), -0.0495 (inactive); in [7] (setting [13]) it was -0.233; in assay [9], -0.71 (inactive). The EGFP object count in assay [5] is 3.5. Moreover, the EGFP/DsRed ratio in assay [5] was 0.0403 (inactive). In addition, in assay [6], the fraction signal was -0.004 (inactive). Also, the fold change was 1.64 (inactive) in assay [8] (stronger effect = lower value, cell number ratio, induced over uninduced) and 0.646 in assay [8] (measured here: relative caspase fold change +Dox/-Dox). Moreover, the cell count in assay [8] (measured here: total cells with miR-34 induction, stronger effect = lower value) stood at 3320; in assay [8] (measured here: total cells without miR-34 induction) it was 2020.

As for `Fc1ccc(-c2ncn(C3CCNCC3)c2-c2ccnc(Oc3ccc4c(c3)OCO4)n2)cc1`, the liver cell % of control in [1] was 71.9%. The parasite % of control in assay [1] is 187% (inactive). Further, the percent of negative control (+Dex) in assay [2] is 107% (inactive). For the same compound, the z-score is 0.635 in assay [2]; 0.22 (inactive) in assay [3]; 0.062 (inactive) in assay [4]; -0.249 (inactive) in [7] (setting [12]); -0.36 in [7] (setting [13]). For the same compound, the EGFP object count in [5] is 6.5. Moreover, in [5], the EGFP/DsRed ratio is 0.159 (inactive). The fraction signal in assay [6] was -0.0065 (inactive).

Regarding `CCn1c(-c2nonc2N)nc2cnc(Oc3cccc(NC(=O)c4ccc(OCCN5CCOCC5)cc4)c3)cc21`, in assay [1], the liver cell % of control turned out to be 80.1% and the parasite % of control is 42.7% (inactive). In assay [2], the percent of negative control (+Dex) was 50.5% (inactive) and the z-score is -3.25. For the same compound, in assay [3], the z-score is 0.625 (inactive). In addition, the z-score in [4] is 1.15 (inactive). Also, in assay [5], the EGFP object count was 3 and the EGFP/DsRed ratio is 0.0358 (inactive). In assay [6], the fraction signal was 0.007 (inactive). Moreover, the result in assay [10] was inactive. Further, in assay [11], the SSMD is 0.629, the cell count worked out at 7080 and the plate-normalised HSF1 focus index was 1.04 (inactive). For the same compound, the z-score in [7] (setting [12]) was -0.727 (inactive). Moreover, the z-score in [7] (setting [13]) turned out to be 0.152.

With `Cc1cc(Cl)cc2c(N=Nc3ccc(S(N)(=O)=O)cc3)c(O)[nH]c12`, the liver cell % of control in assay [1] is 94.4%. Besides, the parasite % of control in assay [1] is 139% (inactive). Besides, in assay [2], the percent of negative control (+Dex) is 100% (inactive). The z-score is 0.945 in assay [2]; -0.145 (inactive) in [3]; -0.3 (inactive) in assay [4]; 0.0201 (inactive) in assay [7] (setting [12]); -0.605 in [7] (setting [13]). The EGFP object count in assay [5] was found to be 2.5. In addition, the EGFP/DsRed ratio in assay [5] is 0.092 (inactive). Further, the fraction signal in [6] is -0.0045 (inactive).

`O=S1CCN(Cc2ccc(-c3ccc4ncnc(Nc5ccc(OCc6ccccc6)c(F)c5)c4c3)o2)CC1`: the liver cell % of control in assay [1] turned out to be 81.6%. Besides, the parasite % of control in assay [1] was 112% (inactive). Moreover, the percent of negative control (+Dex) in assay [2] is 77.5% (inactive). The z-score is -1.04 in assay [2]; -0.505 (inactive) in assay [3]; 0.693 (inactive) in [4]; -0.335 (inactive) in assay [7] (setting [12]); -0.276 in assay [7] (setting [13]). Also, the EGFP object count in assay [5] was 2.5. In assay [5], the EGFP/DsRed ratio was 0.0418 (inactive). Besides, the fraction signal in assay [6] was 0.012 (inactive).

For the origin of these results see PubChem BioAssay.
